Laboratory results: PubChem BioAssay (NCI)
The panel holds about 79,000 compounds, 15% with a hit somewhere; the sample as a whole holds those more often. Calls of active or inactive are those of the source. Rule as the data show it: active = growth inhibition above about 70%; inactive = the rest.

Tests used:
[1] = NCI Yeast Anticancer Drug Screen. Data for the wt1 strain (AID 149);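 also: 0% = growth of vehicle-treated wt1 cultures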; settings: S. cerevisiae wt1 strain (SPY 50644) growth inhibition, active compounds read high
Procedure, shortened: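 Compounds are added to wt1 yeast cultures. Growth is then measured. Inhibition is expressed relative to vehicle-treated controls.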

[2] = NCI Yeast Anticancer Drug Screen. Data for the rad50EPP+ strain (AID 151);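 also: 0% = growth of vehicle-treated control cultures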; settings: S. cerevisiae rad50 mutant strain, active compounds read high
Procedure, shortened: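 Genetically defined yeast (rad50EPP+, DNA damage repair alteration) is grown with compound, and inhibition of growth is expressed relative to vehicle-treated controls.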

[3] = NCI Yeast Anticancer Drug Screen. Data for the mgt1 strain (AID 153); settings: S. cerevisiae mgt1 mutant growth inhibition, active compounds read high
Procedure, shortened: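 In the mgt1 strain, test compounds were added and growth inhibition was determined relative to vehicle-treated controls.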

[4] = NCI Yeast Anticancer Drug Screen. Data for the rad50 strain (AID 155);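 also: 0% = growth of vehicle-only cultures of the same strain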; settings: S. cerevisiae rad50 strain growth inhibition, active compounds read high
Procedure, shortened: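 Inhibition values express reduced yeast growth in compound-treated cultures relative to vehicle-treated controls.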

[5] = NCI Yeast Anticancer Drug Screen. Data for the mec2-1 strain (AID 157); settings: S. cerevisiae mec2-1 strain, active compounds read high
Procedure, shortened: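 Each compound was tested on mec2-1 yeast, a strain altered in DNA damage repair or cell cycle control. Growth inhibition is reported relative to vehicle.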

[6] = NCI Yeast Anticancer Drug Screen. Data for the rad14 strain (AID 159);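 also: 0% = growth of vehicle-treated control cultures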; settings: S. cerevisiae rad14 strain growth inhibition, active compounds read high
Procedure, shortened: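 A mutant yeast strain defective in DNA damage repair is treated with compound; inhibition of its growth is scored against untreated, vehicle-exposed cultures.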

[7] = NCI Yeast Anticancer Drug Screen. Data for the sgs1 mgt1 strain (AID 161);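 also: 0% = growth of cultures given vehicle only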; settings: S. cerevisiae sgs1 mgt1 strain, active compounds read high
Procedure, shortened: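 Mutant yeast exposed to compound; growth scored against vehicle-only wells.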

[8] = NCI Yeast Anticancer Drug Screen. Data for the CLN2oe strain (AID 163);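 also: 0% = growth of vehicle-only control cultures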; settings: S. cerevisiae CLN2oe strain, active compounds read high
Procedure, shortened: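 First, the altered yeast strain was treated with each compound; second, its growth was measured; finally, inhibition was derived by comparison with vehicle controls.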

[9] = NCI Yeast Anticancer Drug Screen. Data for the cln2 rad14 strain (AID 165);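 also: 0% = growth equal to vehicle treated cultures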; settings: S. cerevisiae cln2 rad14 strain, active compounds read high
Procedure, shortened: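 Test compounds were added to cln2 rad14 yeast cultures; inhibition of growth was then determined by comparison with vehicle treatment.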

[10] = NCI Yeast Anticancer Drug Screen. Data for the bub3 strain (AID 167); settings: S. cerevisiae bub3 mutant strain, active compounds read high
Procedure, shortened: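 Steps: expose the mutant yeast strain to compound; grow alongside vehicle-treated cultures; measure growth; express inhibition against the vehicle cultures.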

[11] = NCI Yeast Anticancer Drug Screen. Data for the wt2 strain (AID 169);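 also: 0% = growth of vehicle-treated yeast cultures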; settings: S. cerevisiae wt2 strain growth inhibition, active compounds read high
Procedure, shortened: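 The panel's yeast strains carry defined changes in DNA repair or cell cycle genes. Each strain is grown with compound, and growth loss is scored relative to vehicle.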

[12] = NCI Yeast Anticancer Drug Screen. Data for the sgs1 strain (AID 173);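 also: 0% = growth of vehicle-only control cultures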; settings: S. cerevisiae sgs1 mutant, active compounds read high
Procedure, shortened: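 Vehicle-treated cultures served as reference for growth inhibition of a yeast strain altered in DNA damage repair or cell cycle control after compound exposure.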

[13] = NCI Yeast Anticancer Drug Screen. Data for the mlh1 rad18 strain (AID 175); settings: S. cerevisiae mlh1 rad18 strain growth inhibition, active compounds read high
Procedure, shortened: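 Inhibition values reflect reduced growth of mutant yeast versus vehicle-treated controls following compound exposure; the mutations affect DNA damage repair.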

[14] = NCI Yeast Anticancer Drug Screen. Data for the rad18 strain (AID 177); settings: S. cerevisiae rad18 mutant growth inhibition, active compounds read high
Procedure, shortened: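 Steps: expose repair-mutant yeast to compound; measure growth; express as inhibition relative to vehicle control.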

[15] = NCI Yeast Anticancer Drug Screen. Data for the rad52 strain (AID 147);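 also: 0% = growth of vehicle-treated control cultures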; settings: S. cerevisiae rad52 mutant growth inhibition, active compounds read high
Procedure, shortened: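 Inhibition of yeast growth, referenced to vehicle controls, was the measured output for a strain with defective DNA damage repair.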

[16] = NCI Yeast Anticancer Drug Screen. Data for the mlh1 strain (AID 171);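 also: 0% = growth of vehicle-treated control cultures of the same strain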; settings: S. cerevisiae mlh1 strain growth inhibition, active compounds read high
Procedure, shortened: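 Inhibition values reflect reduced yeast growth in the presence of compound, referenced to vehicle controls, using a strain chosen for its alteration in DNA repair or cell cycle control.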

[17] = at 5.0 µM (retest, dose inferred, filed as 0.5)
[18] = at 50.0 µM (retest, dose inferred, filed as 5.0)

Measured: growth inhibition

CSc1s[s+]c(SC)c1-c1ccccc1
active: [2]; at 33.0 µM 93% | [2]; at 100.0 µM 89% | [3]; at 100.0 µM 76% | [4]; at 50.0 µM 72.3% | [7]; [18] 73% | [10]; [18] 72% | [10]; at 100.0 µM 75% | [12]; at 100.0 µM 70% | [13]; at 50.0 µM 71.8% | [14]; at 100.0 µM 73%
inactive: [1]; at 1.2 µM 5% | [1]; at 3.7 µM 15% | [1]; at 11.0 µM 18% | [1]; at 33.0 µM 49% | [1]; at 100.0 µM 65% | [2]; at 1.2 µM 14% | [2]; at 3.7 µM 10% | [2]; at 11.0 µM 61% | [3]; at 1.2 µM 13% | [3]; at 3.7 µM 28% | [3]; at 11.0 µM 25% | [3]; at 33.0 µM 59% | [4]; at 1.2 µM -3% | [4]; at 3.7 µM 2% | [4]; [17] 28% | [4]; at 11.0 µM 11% | [4]; at 33.0 µM 58% | [4]; [18] 46% | [4]; at 100.0 µM 68% | [5]; at 1.2 µM 7% | [5]; at 3.7 µM -5% | [5]; [17] 48% | [5]; at 11.0 µM 1% | [5]; at 33.0 µM 51% | [5]; [18] 52% | [5]; at 50.0 µM 60.6% | [5]; at 100.0 µM 59% | [6]; at 1.2 µM -31% | [6]; at 3.7 µM -23% | [6]; at 11.0 µM -21% | [6]; at 33.0 µM 21% | [6]; at 100.0 µM 59% | [7]; [17] -6% | [8]; at 1.2 µM 9% | [8]; at 3.7 µM 12% | [8]; at 11.0 µM 4% | [8]; at 33.0 µM 34% | [8]; at 100.0 µM 42% | [9]; [17] 26% | [9]; [18] 59% | [10]; at 1.2 µM 9% | [10]; at 3.7 µM 12% | [10]; [17] 36% | [10]; at 11.0 µM 24% | [10]; at 33.0 µM 66% | [11]; at 1.2 µM -26% | [11]; at 3.7 µM -19% | [11]; at 11.0 µM -34% | [11]; at 33.0 µM 39% | [11]; at 100.0 µM 68% | [12]; at 1.2 µM -20% | [12]; at 3.7 µM -29% | [12]; at 11.0 µM -15% | [12]; at 33.0 µM 47% | [13]; [17] 34% | [13]; [18] 56% | [14]; at 1.2 µM 3% | [14]; at 3.7 µM 14% | [14]; at 11.0 µM 22% | [14]; at 33.0 µM 63%

Cc1ccc(Nc2c3c(c(C#N)c4nc5ccccc5n24)CCCC3)cc1
active: [15]; at 33.0 µM 70% | [15]; at 100.0 µM 72% | [4]; at 33.0 µM 71% | [4]; [18] 74% | [4]; at 100.0 µM 70% | [5]; at 100.0 µM 73% | [7]; at 50.0 µM 74.5% | [8]; at 33.0 µM 70% | [9]; at 50.0 µM 72.8% | [10]; at 33.0 µM 74% | [10]; at 50.0 µM 78.8% | [10]; at 100.0 µM 76% | [11]; at 33.0 µM 74% | [11]; at 100.0 µM 72% | [16]; at 33.0 µM 78% | [16]; at 100.0 µM 78% | [12]; at 33.0 µM 77% | [12]; at 100.0 µM 81% | [14]; at 33.0 µM 75% | [14]; at 100.0 µM 72%
inactive: [15]; at 1.2 µM 6% | [15]; at 3.7 µM 21% | [15]; at 11.0 µM 24% | [2]; at 1.2 µM 14% | [2]; at 3.7 µM 23% | [2]; at 11.0 µM 27% | [2]; at 33.0 µM 38% | [2]; at 100.0 µM 31% | [4]; at 1.2 µM 1% | [4]; at 3.7 µM 32% | [4]; [17] 31% | [4]; at 11.0 µM 23% | [4]; at 50.0 µM 63.3% | [5]; at 1.2 µM -15% | [5]; at 3.7 µM 15% | [5]; [17] 12% | [5]; at 11.0 µM 11% | [5]; at 33.0 µM 65% | [5]; [18] 58% | [5]; at 50.0 µM 66% | [6]; at 1.2 µM 1% | [6]; at 3.7 µM 10% | [6]; at 11.0 µM 10% | [6]; at 33.0 µM 25% | [6]; at 100.0 µM 36% | [7]; [17] 16% | [7]; [18] 30% | [8]; at 1.2 µM 20% | [8]; at 3.7 µM 34% | [8]; at 11.0 µM 21% | [8]; at 100.0 µM 62% | [9]; [17] 21% | [9]; [18] 14% | [10]; at 1.2 µM 8% | [10]; at 3.7 µM 15% | [10]; [17] 26% | [10]; at 11.0 µM 23% | [10]; [18] 34% | [11]; at 1.2 µM 4% | [11]; at 3.7 µM -8% | [11]; at 11.0 µM 59% | [16]; at 1.2 µM -5% | [16]; at 3.7 µM 15% | [16]; at 11.0 µM 22% | [12]; at 1.2 µM 30% | [12]; at 3.7 µM 34% | [12]; at 11.0 µM 29% | [13]; [17] 28% | [13]; [18] 68% | [13]; at 50.0 µM 6.1% | [14]; at 1.2 µM 6% | [14]; at 3.7 µM 27% | [14]; at 11.0 µM 38%

CCN1/C(=C/c2ccc3ccccc3[n+]2CC)C=Cc2ccccc21
inactive: [1]; at 1.2 µM -13% | [1]; at 3.7 µM -12% | [2]; at 1.2 µM 4% | [2]; at 3.7 µM 6% | [2]; at 11.0 µM 8% | [2]; at 33.0 µM 67% | [4]; at 1.2 µM -3% | [4]; at 3.7 µM -2% | [5]; at 1.2 µM -3% | [5]; at 3.7 µM 16% | [6]; at 1.2 µM -27% | [6]; at 3.7 µM 1% | [7]; [17] 7% | [8]; at 1.2 µM 0% | [8]; at 3.7 µM 10% | [10]; at 1.2 µM -3% | [10]; at 3.7 µM 37% | [10]; [17] 42% | [11]; at 1.2 µM -32% | [11]; at 3.7 µM -20% | [11]; at 11.0 µM 57% | [16]; at 1.2 µM -27% | [16]; at 3.7 µM -15% | [16]; at 11.0 µM 41% | [12]; at 1.2 µM -9% | [12]; at 3.7 µM -17%
active: [1]; at 11.0 µM 75% | [1]; at 33.0 µM 99% | [1]; at 100.0 µM 99% | [2]; at 100.0 µM 92% | [4]; [17] 99% | [4]; at 11.0 µM 81% | [4]; at 33.0 µM 97% | [4]; [18] 97% | [4]; at 50.0 µM 90.5% | [4]; at 100.0 µM 96% | [5]; [17] 99% | [5]; at 11.0 µM 98% | [5]; at 33.0 µM 99% | [5]; [18] 98% | [5]; at 50.0 µM 92% | [5]; at 100.0 µM 99% | [6]; at 11.0 µM 98% | [6]; at 33.0 µM 98% | [6]; at 100.0 µM 98% | [7]; [18] 98% | [7]; at 50.0 µM 93% | [8]; at 11.0 µM 94% | [8]; at 33.0 µM 99% | [8]; at 100.0 µM 98% | [10]; at 11.0 µM 96% | [10]; at 33.0 µM 98% | [10]; [18] 99% | [10]; at 50.0 µM 91% | [10]; at 100.0 µM 98% | [11]; at 33.0 µM 98% | [11]; at 100.0 µM 98% | [16]; at 33.0 µM 97% | [16]; at 100.0 µM 97% | [12]; at 11.0 µM 93%
